# Records with an inconclusive call do not appear. Calls of active or inactive are those of the source. The call rests on the fitted dose curve; in most records, active means well fitted activation curve with a large enough effect in the signal ratio in the repeat runs (not every such curve was filed as active); inconclusive means weak or mixed curves; inactive means flat fitted curve, though single readings scatter; the % refers to the signal ratio.
# Experiment: qHTS assay to identify small molecule agonists of the TGF-beta/Smad signaling pathway (AID 1346859)
# Conditions: SBE-bla HEK293T, TGF-beta/Smad beta-lactamase reporter, 5 h; series mostly up to 76.8 µM
# Description: U.S. Tox21 Program National Center for Advancing Translational Sciences [NCATS] NIH Chemical Genomics Center [NCGC] U.S. Environmental Protection Agency [EPA] National Institutes of Environmental Health Sciences [NIEHS] National Toxicology Program [NTP] U.S. Food and Drug Administration [FDA] Tox21 Assay Overview: Transforming growth factor beta (TGF-beta) superfamily consists of a large number of structurally related dimeric proteins that act as hormones or local mediators in regulating a wide range of biological functions. This superfamily includes TGF-betas themselves, the bone morphogenetic proteins (BMPs) and the activins. These ligands induce oligomerization of serine/threonine receptor kinases and phosphorylate the cytoplasmic signaling molecules of Smad protein family. CellSensor SBE-bla HEK 293T cell line (Life Technologies, Carlsbad, CA), responsive to TGF-beta was used to screen Tox21 10K compound library for identification of agonists/antagonists of the Smad signaling pathway. This cell line contains a beta-lactamase reporter gene under control of the Smad binding element (SBE) stably integrated into HEK 293T cells.
# Tox21 Assay Protocol Summary: SBE-bla HEK 293T cells were dispensed at 4,000/well in 6 uL of assay medium into black wall/clear-bottom 1536-well plates using a Multidrop Combi (ThermoFisher Scientific, Waltham, MA) dispenser. After the assay plates were incubated at 37 C and 5% CO2 for an overnight, 23 nL of compounds dissolved in DMSO, positive controls or DMSO only was transferred to the assay plate by a Pintool station (Kalypsys, San Diego, CA). The assay plates were incubated at 37 C and 5% CO2 for 5 hr. One uL of LiveBLAzer B/G FRET substrate (Life Technologies) was added using a Flying Reagent Dispenser (Aurora Discovery, San Diego, CA) and the plates were incubated at room temperature for 2 hr. Fluorescence intensity (405 nm excitation, 460 nm and 530 nm emissions) was measured using an Envision plate reader (PerkinElmer, Shelton, CT).
row,Compound,outcome
1,Cn1sc(Cl)cc1=O,inactive
2,O=C1C(=O)c2cccc3cccc1c23,inactive
3,C=CCCl,inactive
4,c1ccoc1,inactive
5,COP(=O)(OC)O/C(=C/Cl)c1cc(Cl)c(Cl)cc1Cl,inactive
6,Cn1cc[n+](C)c1 (tested in a mixture with another compound),inactive
7,CCOP(=S)(Oc1ccc([N+](=O)[O-])cc1)c1ccccc1 (stereo not given),inactive
8,OC(c1ccc(Cl)cc1)(c1ccc(Cl)cc1)c1cccnc1,inactive
9,CC/C(=N\OC/C=C/Cl)C1=C(O)CC(C2CCOCC2)CC1=O (stereo not given),inactive
10,O=C(C(Cl)(Cl)Cl)C(Cl)(Cl)Cl,inactive
11,CCOP(=O)(OCC)O/C(=C/Cl)c1ccc(Cl)cc1Cl,inactive
12,C=CCC1([C@H](C)CCC)C(=O)NC(=O)NC1=O,inactive
13,COP(=S)(Oc1cc(Cl)c(Br)cc1Cl)c1ccccc1 (stereo not given),inactive
14,CC(C)=CCOc1c2occc2cc2ccc(=O)oc12,inactive
15,O=[N+]([O-])c1ccccc1CCl,inactive
16,CCOc1ccc(C(C)(C)COCc2cccc(Oc3ccccc3)c2)cc1,inactive
17,II,inactive
18,CC(C)N(CCC(C(N)=O)(c1ccccc1)c1ccccn1)C(C)C (stereo not given),inactive
19,CCC(COC(=O)c1cc(OC)c(OC)c(OC)c1)(c1ccccc1)N(C)C (stereo not given),inactive
20,CN(C)c1ccc(N(C)C)cc1,inactive

row,Compound,outcome
1,CCO[C@H]1O[C@@H]2OC3(C)CC[C@H]4[C@H](C)CC[C@@H]([C@H]1C)[C@@]24OO3,inactive
2,CC(c1ccc(O)cc1)(c1ccc(O)cc1)c1ccc(O)cc1,inactive
3,Cl/C=C\Cl,inactive
4,C=CCOC(C)=O,inactive
5,CCOP(O)OCC,inactive
6,CCc1ccc(C(=O)NN(C(=O)c2cc(C)cc(C)c2)C(C)(C)C)cc1,inactive
7,O=C1CN=C(c2ccccc2)c2cc(Cl)ccc2N1CC1CC1,inactive
8,Sc1ccccc1Cl,inactive
9,Brc1ccc(Oc2ccccc2)cc1,inactive
10,BrCC(Br)C1CCC(Br)C(Br)C1 (stereo not given),inactive
11,O=C=Nc1ccc(Cl)cc1,inactive
12,ClC=C(Cl)Cl,inactive
13,CC(=O)c1cc2c(cc1C)C(C)(C)C(C)CC2(C)C (stereo not given),inactive
14,CCCC(Cn1cncn1)c1ccc(Cl)cc1Cl (stereo not given),inactive
15,Cc1c(F)c(F)c(COC(=O)C2C(/C=C(\Cl)C(F)(F)F)C2(C)C)c(F)c1F (stereo not given),inactive
16,CC[C@H]1C[C@H]2[C@@H]3CCC4=CC(=O)CC[C@@H]4[C@H]3CC[C@]2(C)[C@H]1O,inactive
17,CCOP(=S)(OCC)Oc1nc(Cl)c(Cl)cc1Cl,inactive
18,BrCCCCBr,inactive
19,CC(=O)[C@H]1CC[C@H]2[C@@H]3CC[C@H]4C[C@](C)(O)CC[C@]4(C)[C@H]3CC[C@]12C,inactive
20,Cc1ccc(-c2c(Cl)nc(C#N)n2S(=O)(=O)N(C)C)cc1,inactive

# From PubChem BioAssay (Tox21)
